In PubChem BioAssay (Tox21):
“And” between values parts separate entries of the source, which are not always exact repeats. Equal values may be shown once. Results filed as inconclusive are left out. A call without a number means that no potency is given here. The source made the active and inactive calls. Unless noted, the call rests on the fitted dose curve.

How the values were obtained:
[1] = Nuclear factor erythroid 2-related factor 2/antioxidant responsive element (Nrf2/ARE) small molecule agonists: qHTS cell viability counter screen in human keratinocytes (AID 1919968; active means well fitted curve in the direction sought with a large enough effect in the repeat runs; an effect the other way counts as inactive or inconclusive; further: nearly all actives have a fitted effect of over 55% in size)
Method in brief: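 Stably transfected HaCaT (KeratinoSens), 1,500/well. Test agents in DMSO were applied for 23 h, 37 C/5% CO2. CellTiter-Fluor was incubated 1 h before the fluorescence read.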

[2] = Nuclear factor erythroid 2-related factor 2/antioxidant responsive element (Nrf2/ARE) small molecule agonists: luciferase reporter gene qHTS assay in human keratinocytes (AID 1919969); further: nearly all actives have a fitted effect of over 35% in size; further: potency means the concentration at half of the fitted maximal effect
[3] = biological target: Gonadotropin-releasing hormone receptor (Homo sapiens) (UniProt P30968); test: Human gonadotropin-releasing hormone receptor (GnRHR) small molecule agonists, calcium flux assay in GnRHR-HEK293 cells (AID 1920063); further: nearly all actives have a fitted effect of over 35% in size
Method in brief: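 Stable human GnRHR HEK293 line. 18 h plating, then calcium dye for 1 h at 37 C. Agonist-mode compound addition from DMSO stocks; fluorescence monitored 3 min.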

[4] = biological target: KiSS-1 receptor (Homo sapiens) (UniProt Q969F8); test: Human kisspeptin (KISS1R) small molecule agonists, calcium flux assay in KISS1R-HEK293 cells (AID 1920064; active means well fitted curve in the direction sought with a large enough effect in the repeat runs; an effect the other way counts as inactive or inconclusive)
Method in brief: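 After overnight (18 h) culture at 37 C/5% CO2, human KISS1R-HEK293 cells received calcium dye for 1 h, then test compound; emission at 540 nm (excitation 480 nm) was tracked for 3 min.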

[5] = G protein-coupled receptor (GPCR) small molecule agonists, calcium flux assay: HEK293 wild type cell line counter screen (AID 1920065)
Method in brief: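 Following 18 h incubation at 37 C/5% CO2, plates got calcium dye for 1 h; compounds, ATP or DMSO were then pinned in and fluorescence followed kinetically (480/540 nm).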

[6] = p53 small molecule agonists, cell-based qHTS assay with human liver microsomes (AID 1963577);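 further: p53 response element beta-lactamase reporter cells with liver microsomes plus NADPH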
Method in brief: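 Steps: plate p53RE-bla cells, incubate 5 h at 37 C; add compound in DMSO; add microsomes (0.5 mg/mL final) and NADPH (0.5 mg/mL final); incubate 16 h at 37 C; add LiveBLAzer, 2 h RT; read fluorescence.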

[7] = p53 small molecule agonists, cell-based qHTS assay with rat liver microsomes (AID 1963578)
Method in brief: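 Metabolic activation is supplied by rat liver microsomes with NADPH (each 0.5 mg/mL final). p53RE-bla cells incubate with compound 16 h at 37 C; reporter activity is measured by LiveBLAzer fluorescence.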

[8] = p53 small molecule agonists, cell-based qHTS assay with human liver microsomes: qHTS cell viability counter screen (AID 1963579); further: nearly all actives have a fitted effect of over 45% in size
Method in brief: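 After the 460/530 nm beta-lactamase read, CellTiter-Glo was added to the same wells and luminescence measured after 30 min at room temperature, giving viability of p53RE-bla cells treated 16 h with compounds plus microsomes and NADPH.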

[9] = p53 small molecule agonists, cell-based qHTS assay with rat liver microsomes: qHTS cell viability counter screen (AID 1963580); further: nearly all actives have a fitted effect of over 45% in size
Method in brief: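 Cytotoxicity counter screen: intracellular ATP read by CellTiter-Glo luminescence in the p53 reporter wells. HCT-116 p53RE-bla cells were treated for 16 h at 37 C alongside rat liver microsomes and NADPH, each 0.5 mg/mL final.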

[10] = p53 small molecule agonists, cell-based qHTS assay: qHTS cell viability counter screen (AID 1963581); further: nearly all actives have a fitted effect of over 45% in size
Method in brief: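 qHTS counter screen: 16 h compound exposure at 37 C of p53RE-bla HCT-116 cells (4,000 per well, seeded 5 h prior), cell viability by ATP luminescence.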

[11] = p53 small molecule agonists, cell-based qHTS assay (AID 1963582; active means well fitted activation curve with a large enough effect in the signal ratio in the repeat runs, not every such curve was filed as active; the % refers to the signal ratio)
Method in brief: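 Measured: fluorescence from cleaved LiveBLAzer substrate. System: p53RE-bla cells, 16 h compound treatment at 37 C, 2 h substrate step at room temperature.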

[12] = biological target: 5-hydroxytryptamine receptor 2A (Homo sapiens) (UniProt P28223); test: 5-hydroxytryptamine receptor 2A (HTR2A) small molecule antagonists, cell-based qHTS assay (AID 1963586); further: nearly all actives have a fitted effect of over 45% in size
Method in brief: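 CHO cells stably expressing human HTR2A were plated for 18 h at 37 C, then loaded with calcium dye for 1 h. Compounds were preincubated 5 min at room temperature before DOI (4 nM solution) was added. Kinetic fluorescence was read for 3 min.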

[13] = biological target: 5-hydroxytryptamine receptor 2A (Homo sapiens) (UniProt P28223); test: 5-hydroxytryptamine receptor 2A (HTR2A) small molecule agonists, cell-based qHTS assay (AID 1963587); further: nearly all actives have a fitted effect of over 30% in size
Method in brief: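 Kinetic calcium-flux fluorescence (2 min, 1 sec intervals) after compound addition in agonist mode. HTR2A-CHO cells were cultured 18 h, then dye-loaded 1 h at 37 C.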

[14] = biological target: Muscarinic acetylcholine receptor M1 (Homo sapiens) (UniProt P11229); test: Cholinergic receptor muscarinic 1 (CHRM1) small molecule antagonists, cell-based qHTS assay (AID 1963588); further: nearly all actives have a fitted effect of over 40% in size; further: potency means the concentration at half of the fitted maximal effect
Method in brief: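 Compounds were tested at 15 concentrations in three independent runs. Dye-loaded CHRM1-CHO cells were exposed 5 min at room temperature before stimulation by acetylcholine added at 50nM. Intracellular calcium was read kinetically on FDSS for 3 min.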

[15] = biological target: Muscarinic acetylcholine receptor M1 (Homo sapiens) (UniProt P11229); test: Cholinergic receptor muscarinic 1 (CHRM1) small molecule agonists, cell-based qHTS assay (AID 1963589); further: nearly all actives have a fitted effect of over 35% in size
Method in brief: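 Kinetic fluorescence (1 s intervals) of calcium-sensitive dye in human M1 CHO cells after compound addition; cells pre-incubated 18 h at 37 C/5% CO2 and dye-loaded 1 h.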

[16] = biological target: Beta-2 adrenergic receptor (Homo sapiens) (UniProt P07550); test: Adrenergic beta2 receptor (ADRB2) small molecule antagonists, cell-based qHTS assay (AID 1963592); further: series mostly up to about 92 µM; nearly all actives have a fitted effect of over 50% in size
Method in brief: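 Assay format: CHO-ADRB2 cells, 18-20hr seeding at 37C/5% CO2, then compound plus 1nM isoproterenol agonist mix for 0.5hr RT. Homogeneous time-resolved fluorescence cAMP detection after 1hr, expressed as 665/615 nm ratio.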

[17] = biological target: D(2) dopamine receptor (Homo sapiens) (UniProt P14416); test: Dopamine D2 receptor (DRD2) small molecule agonists, cell-based qHTS assay (AID 1963594); further: nearly all actives have a fitted effect of over 35% in size
Method in brief: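 cAMP accumulation in DRD2-HEK293 cells measured by HTRF after 1 h detection; compounds added 10 min before NKH477 (200nM […]) forskolin-analogue stimulation, 30 min at room temperature, with Ro20-1724 present at 0.1 mM final.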

[18] = biological target: D(2) dopamine receptor (Homo sapiens) (UniProt P14416); test: Dopamine D2 receptor (DRD2) small molecule antagonists, cell-based qHTS assay (AID 1963595; active means well fitted inhibition curve with a large enough effect in the signal ratio in the repeat runs, with a control signal flat; the % refers to the signal ratio)
Method in brief: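 HEK293 cells stably expressing DRD2, preincubated with 0.1 mM Ro20-1724 and compounds 10 min, were stimulated with 200 nM NKH477 plus 12 nM quinpirole for 30 min at room temperature; cAMP measured by HTRF (665/620 nm).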

[19] = cAMP Responsive Elements (CRE) small molecule agonists, cell-based qHTS assay (AID 1963590)
Method in brief: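 Test agents in DMSO were incubated 3 h at 37 C/5% CO2 with CRE-bla HEK 293T cells seeded 18 h earlier; LiveBLAzer B/G FRET substrate was added and read after 2 h at room temperature.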

[20] = cAMP Responsive Elements (CRE) small molecule antagonists, cell-based qHTS assay (AID 1963591; active means well fitted inhibition curve with a large enough effect in the signal ratio in the repeat runs, not every such curve was filed as active; the % refers to the signal ratio)
Method in brief: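 Reporter line CRE-bla HEK 293T in dialyzed-FBS DMEM; cells preincubated 18 h, treated 3 h with compound plus NKH477 (0.25 uM final); LiveBLAzer FRET, 2 h RT.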

Sequence of Muscarinic acetylcholine receptor M1 (Homo sapiens) (P11229 whole entry, looked up): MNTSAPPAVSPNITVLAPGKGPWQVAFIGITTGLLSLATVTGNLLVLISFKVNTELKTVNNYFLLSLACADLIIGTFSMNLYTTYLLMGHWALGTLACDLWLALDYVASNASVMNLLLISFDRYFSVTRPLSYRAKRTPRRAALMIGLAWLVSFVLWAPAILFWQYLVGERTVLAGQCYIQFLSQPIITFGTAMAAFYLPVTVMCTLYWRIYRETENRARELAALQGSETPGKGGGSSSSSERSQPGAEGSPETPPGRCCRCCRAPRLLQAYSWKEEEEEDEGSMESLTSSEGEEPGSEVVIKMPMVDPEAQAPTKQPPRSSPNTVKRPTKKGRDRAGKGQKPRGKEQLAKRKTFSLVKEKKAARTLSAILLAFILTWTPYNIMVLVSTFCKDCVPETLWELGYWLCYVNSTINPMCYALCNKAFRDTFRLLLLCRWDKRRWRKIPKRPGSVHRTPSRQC
Sequence of Gonadotropin-releasing hormone receptor (Homo sapiens) (P30968 whole entry, looked up): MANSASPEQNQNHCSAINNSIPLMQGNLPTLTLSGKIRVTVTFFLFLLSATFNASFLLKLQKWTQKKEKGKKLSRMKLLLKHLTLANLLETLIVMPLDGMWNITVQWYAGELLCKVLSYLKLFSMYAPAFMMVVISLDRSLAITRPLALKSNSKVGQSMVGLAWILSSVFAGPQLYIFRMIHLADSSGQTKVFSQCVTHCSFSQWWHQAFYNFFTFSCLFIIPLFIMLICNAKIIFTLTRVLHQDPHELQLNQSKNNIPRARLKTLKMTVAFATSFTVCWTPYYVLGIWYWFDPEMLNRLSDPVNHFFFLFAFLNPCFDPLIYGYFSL
Sequence of Beta-2 adrenergic receptor (Homo sapiens) (P07550 whole entry, looked up): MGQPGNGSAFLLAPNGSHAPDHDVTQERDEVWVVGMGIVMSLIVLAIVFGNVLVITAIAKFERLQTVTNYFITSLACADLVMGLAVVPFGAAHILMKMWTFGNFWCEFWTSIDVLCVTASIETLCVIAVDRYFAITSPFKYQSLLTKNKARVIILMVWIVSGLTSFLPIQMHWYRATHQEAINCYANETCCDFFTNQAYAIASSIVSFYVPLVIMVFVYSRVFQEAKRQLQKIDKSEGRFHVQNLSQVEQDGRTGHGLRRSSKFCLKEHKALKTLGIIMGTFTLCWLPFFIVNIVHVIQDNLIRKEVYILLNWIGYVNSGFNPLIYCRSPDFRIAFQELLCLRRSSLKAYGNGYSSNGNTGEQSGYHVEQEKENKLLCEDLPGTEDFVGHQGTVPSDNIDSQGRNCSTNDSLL
Sequence of KiSS-1 receptor (Homo sapiens) (Q969F8 whole entry, looked up): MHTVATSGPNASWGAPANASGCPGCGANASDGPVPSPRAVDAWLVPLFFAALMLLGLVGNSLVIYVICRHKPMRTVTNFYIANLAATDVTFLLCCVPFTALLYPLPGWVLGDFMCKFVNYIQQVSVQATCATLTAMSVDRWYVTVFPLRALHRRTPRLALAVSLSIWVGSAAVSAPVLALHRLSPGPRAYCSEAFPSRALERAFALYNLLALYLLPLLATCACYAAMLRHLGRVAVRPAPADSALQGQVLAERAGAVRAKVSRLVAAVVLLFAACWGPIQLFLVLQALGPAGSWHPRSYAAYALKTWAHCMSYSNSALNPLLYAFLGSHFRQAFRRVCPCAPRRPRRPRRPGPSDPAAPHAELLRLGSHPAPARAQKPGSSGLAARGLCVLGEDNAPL
Sequence of 5-hydroxytryptamine receptor 2A (Homo sapiens) (P28223 whole entry, looked up): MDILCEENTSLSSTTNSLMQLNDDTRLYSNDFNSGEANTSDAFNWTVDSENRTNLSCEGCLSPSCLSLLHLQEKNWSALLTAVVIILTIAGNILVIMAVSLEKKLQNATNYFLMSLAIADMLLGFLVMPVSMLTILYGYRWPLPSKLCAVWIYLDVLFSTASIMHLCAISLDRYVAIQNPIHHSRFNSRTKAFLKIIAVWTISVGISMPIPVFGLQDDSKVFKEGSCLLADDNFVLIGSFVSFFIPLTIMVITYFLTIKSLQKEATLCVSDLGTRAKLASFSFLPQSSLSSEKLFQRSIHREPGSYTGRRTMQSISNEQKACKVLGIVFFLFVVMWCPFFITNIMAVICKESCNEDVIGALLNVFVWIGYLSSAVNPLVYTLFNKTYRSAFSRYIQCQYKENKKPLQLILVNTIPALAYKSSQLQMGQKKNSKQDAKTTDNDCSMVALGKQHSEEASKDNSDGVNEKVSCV
Sequence of D(2) dopamine receptor (Homo sapiens) (P14416 whole entry, looked up): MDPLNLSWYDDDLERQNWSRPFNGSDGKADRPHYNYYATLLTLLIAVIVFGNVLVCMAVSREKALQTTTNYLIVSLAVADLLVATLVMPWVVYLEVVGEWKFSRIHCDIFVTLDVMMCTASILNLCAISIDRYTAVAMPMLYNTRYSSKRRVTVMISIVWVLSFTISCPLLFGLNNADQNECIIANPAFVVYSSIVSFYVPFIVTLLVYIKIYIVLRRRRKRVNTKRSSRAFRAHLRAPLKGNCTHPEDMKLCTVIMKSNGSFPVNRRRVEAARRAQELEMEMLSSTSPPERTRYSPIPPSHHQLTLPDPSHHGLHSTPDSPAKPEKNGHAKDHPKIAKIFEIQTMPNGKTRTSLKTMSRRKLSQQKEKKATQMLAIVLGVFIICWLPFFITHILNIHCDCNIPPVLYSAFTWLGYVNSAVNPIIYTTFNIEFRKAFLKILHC

| Compound | Potency [1] | Potency [2] | Potency [3] | Potency [4] | Potency [5] | Potency [6] | Potency [7] | Potency [8] | Potency [9] | Potency [10] | Potency [11] | Potency [12] | Potency [13] | Potency [14] | Potency [15] | Potency [16] | Potency [17] | Potency [18] | Potency [19] | Potency [20] |
| --- | --- | --- | --- | --- | --- | --- | --- | --- | --- | --- | --- | --- | --- | --- | --- | --- | --- | --- | --- | --- |
| Clc1cnc(Oc2ccc(Oc3ncc(Cl)cc3Cl)cc2)c(Cl)c1 | inactive | inactive | inactive | inactive | inactive | inactive | inactive | inactive | inactive | inactive | inactive | inactive | inactive | inactive | inactive | inactive | inactive | inactive |  |  |
| CCCCCCOC(=O)c1ccccc1C(=O)OCCCCCC | inactive | inactive | inactive | inactive | inactive | inactive | inactive | inactive | inactive | inactive | inactive | inactive | inactive | inactive |  | inactive | inactive | inactive | inactive | inactive |
| O=[N+]([O-])c1ccccc1 | inactive | inactive | inactive | inactive | inactive | inactive | inactive | inactive | inactive | inactive | inactive | inactive | inactive | inactive | inactive |  | inactive | inactive |  | inactive |
| C[C@]12CCC(=O)C(O)=C1CC[C@@H]1[C@@H]2CC[C@]2(C)C(=O)CC[C@@H]12 | inactive | inactive | inactive | inactive | inactive | inactive | inactive | inactive | inactive | inactive | inactive | inactive | inactive | inactive | inactive | inactive | inactive | inactive |  |  |
| CC(=[OH+])/C=C(/C)[O-].CC(=[OH+])/C=C(\C)[O-].CC(=[OH+])/C=C(\C)[O-].[Al] | inactive | inactive | inactive | inactive | inactive | inactive | inactive | inactive | inactive | inactive | inactive | inactive | inactive | inactive |  | inactive | inactive | inactive | inactive | inactive |
| CC(C)=CC1C(C(=O)OCN2C(=O)C3=C(CCCC3)C2=O)C1(C)C (centres undefined) | inactive | 48.6 µM (active) and 26.6 µM (active) | inactive | inactive | inactive | inactive | inactive | inactive | inactive | inactive | inactive | inactive | inactive | 8.18 µM (active) | inactive | inactive | inactive | inactive |  |  |
| C[C@H]1C(=O)O[C@@H]2CCN3CC=C(COC(=O)[C@](C)(O)[C@]1(C)O)[C@H]23 | inactive | inactive | inactive | inactive | inactive | inactive | inactive | inactive | inactive | inactive | inactive | inactive | inactive |  |  | inactive |  | inactive | inactive | inactive |
| ClCCBr | inactive | inactive | inactive | inactive | inactive | inactive | inactive | inactive | inactive | inactive | inactive | inactive | inactive | inactive |  | inactive | inactive | inactive | inactive | inactive |
| CCOC(=O)N(C)N=O | inactive | inactive | inactive | inactive | inactive | inactive | inactive | inactive | inactive | inactive | inactive | inactive | inactive | inactive |  | inactive | inactive | inactive | inactive | inactive |
| Cn1cc[n+](C)c1 (tested in a mixture with another compound) | inactive | inactive | inactive | inactive | inactive | inactive | inactive | inactive | inactive | inactive | inactive | inactive | inactive |  | inactive | inactive | inactive | inactive | inactive | inactive |
| CCCCCCCCOC(=O)c1ccc(C(=O)OCCCCCCCC)c(C(=O)OCCCCCCCC)c1 | inactive | inactive | inactive | inactive | inactive | inactive | inactive | inactive | inactive | inactive | inactive | inactive | inactive | inactive | inactive |  | inactive | inactive |  | inactive |
| Nc1ccc(-c2ccccc2)cc1 | inactive | 13.7 µM (active) | inactive | inactive | inactive | inactive | inactive | inactive | inactive | inactive | inactive | inactive | inactive | inactive | inactive | inactive |  | inactive |  | inactive |
| CC(C)=CC1C(C(=O)OCc2cccc(Oc3ccccc3)c2)C1(C)C (centres undefined) | inactive | inactive | inactive | inactive | inactive | inactive | inactive | inactive | inactive | inactive | inactive | inactive | inactive | inactive |  | inactive |  | inactive | inactive | inactive |
| CC(Oc1ccc(Cl)cc1Cl)C(=O)O (centres undefined) | inactive | inactive | inactive | inactive | inactive | inactive | inactive | inactive | inactive | inactive | inactive | inactive | inactive | inactive | inactive | inactive | inactive | inactive |  |  |
| CCC(C)c1ccc(O)cc1 (centres undefined) | inactive | inactive | inactive | inactive | inactive | inactive | inactive | inactive | inactive | inactive | inactive | inactive | inactive | inactive | inactive | inactive | inactive | inactive |  |  |
